An excerpt weighted towards active compounds, which were near 3.4% of everything screened.
Wnt bcat act = Wnt/beta-catenin pathway activators, primary screen, cell-based, plate reader, single point. actives 1.2% (n = 300,000). activation, % at 9.35 µM. Wnt/beta-catenin reporter cell assay, activator; in the data active means activation above about 30%, passing the limit was not always enough; inconclusive means no clear call, values can overlap the other calls;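 further: 0% = neutral control wells and 100% = positive control wells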
esBAF inh = Bmi1 luciferase reporter increase in mESCs, primary screen, esBAF inhibitor project, mouse ES cells, Bmi1 luciferase knock-in, single point | actives 2% (n = 350,000) | reporter increase, % at 12.5 µM | AID 602393, 2012 | 24 h; 100% = twice the neutral-well signal; in the data active means activation above about 40%; inconclusive means no clear call, values can overlap the other calls;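 further: 0% = median of the plate's neutral control wells and 100% = double that signal; a rise in the Bmi1 reporter signal indicates esBAF inhibition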
miR122 inh = miR-122 Renilla sensor signal increase in Huh7, primary screen, miR-122 inhibitor project, cell-based, single point, plate reader. Huh7 miR-122 Renilla luciferase sensor, 48 h; neutral wells = 0, positive control = 100. activation (reporter increase), % at 12.5 µM. AID 602342, 2012. actives 0.3% (n = 340,000);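 active means mean replicate activation score at least 90 and every replicate individually at or above 90; inconclusive means only one of the two criteria met; inactive means neither criterion met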;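 further: higher luciferase means less miR-122 activity so hits act as miR-122 inhibitors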
MITF TRPM1 HTS = activators of MITF-driven TRPM1 promoter reporter, primary screen, cell-based, SK-MEL-5, luciferase, single point. AID 588334, 2011. SK-MEL-5 TRPM1-promoter luciferase, 24 h; % of positive control, neutral wells = 0. actives 0.75% (n = 300,000). activation, % at 12.5 µM;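 active means mean activation of at least 80% with every replicate also reaching 80%; inconclusive means mean reaches 80% but some replicate falls short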;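 further: 0% = neutral control wells and 100% = parthenolide positive control wells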
Env fusion inh = inhibitors of HIV-1 Env-driven cell-cell fusion, primary screen, HeLa-JRFL effector, CEM21 target cells, luciferase; actives 1.1% (n = 360,000); AID 651610, 2012; inhibition, % at 12.3 µM;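 active means mean replicate inhibition score of at least 50 and every replicate individually at or above 50; inconclusive means only one of the two criteria met; inactive means mean below 50 and not all replicates reaching 50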;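 further: 0% = plate neutral controls and 100% = maraviroc near 300 nM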
An asterisk follows results filed as active; ? = inconclusive; · = no result given; [ ] = remark or other dose.

SMILES | Wnt bcat act | esBAF inh | miR122 inh | MITF TRPM1 HTS | Env fusion inh
CSc1nnc(CCCCCNC(=O)OC(C)(C)C)o1 | 0.1 | · | 0.9 | · | 4.3
COc1ccc(C#Cc2ccc3c(c2)O[C@@H](CN(C)C(C)=O)[C@H](C)CN([C@@H](C)CO)S3(=O)=O)cc1 | · | 1.4 | 14.8[16.7 µM] | · | 26.3[16.7 µM]
O=C(C[C@H]1C[C@@H]2c3cc(NC(=O)Nc4ccc(F)cc4)ccc3O[C@@H]2[C@@H](CO)O1)NCC1CC1 | · | 0.1 | 4.9[16.7 µM] | · | 94.8*[16.7 µM]
Brc1cccc(-c2nc(-c3ccncc3)no2)c1 | -2.9 | 57.2* | 3.3 | 68.7 | ·
O=C(CCOc1ccccc1)Nc1ccccc1 | · | · | 0.3 | 21.7 | ·
C=CCN1C2CCCC1CC(NC(=S)Nc1ccc(Cl)cc1)C2 (configuration not stated) | 38.9* | · | · | 14.6 | 11.5
CS(=O)(=O)N(Cc1ccc(Cl)cc1)c1ccc(C(=O)Nc2cccnc2)cc1 | · | -0.6 | -1.4 | · | 60.2*
C[C@@H]1CN([C@@H](C)CO)S(=O)(=O)c2ccc(C3=CCCC3)cc2O[C@@H]1CN(C)C(=O)C1CCOCC1 | · | -0.5 | -27.6[16.7 µM] | · | 69.7*[16.7 µM]
O=C(NC12CC3CC(CC(C3)C1)C2)OCCNC1CCCCC1 | -3.7 | · | · | 12.3 | 76.6*
COc1ccc(NC(=O)c2c(Nc3ccccc3)sc(C(=O)c3ccc(F)cc3)c2N)cc1 | -33.0 | -15.0 | -11.2 | · | 90.6*
O=C(Nc1ccc(Nc2ccccc2)cc1)c1ccc(Br)o1 | 29.5 | 56.9* | -15.1 | 41.1 | -43.4
O=C(O)C[C@@H]1C=C[C@@H](NC(=O)Nc2ccccc2)[C@H](CO)O1 | · | 2.0 | · | · | 58.5*[16.7 µM]
COc1ccc(N/C=C/C(=O)c2ccc3c(c2)OCO3)cc1OC | · | · | · | 73.2 | 20.9
Cc1cc(S(=O)(=O)Nc2ccc(C(=O)N3CCN(C(=O)c4ccco4)CC3)cc2)ccc1F | · | 2.7 | 6.8 | · | 4.3
CC1CCC(NC(=O)c2cccn2C)CC1 (configuration not stated) | 42.1* | 7.6 | 8.3 | 76.6 | -63.6
COc1ccc(CCN2C(=O)c3[nH]nc(-c4ccccc4O)c3C2c2ccccc2)cc1OC (configuration not stated) | -7.7 | -2.3 | 2.5 | · | 147.4*
CCCCN(C=O)c1c(CC)nc2ccc(C(=O)N(CC)CCN(C)C)cn12 | -1.7 | -1.0 | -1.5 | · | -9.6
C=CCSc1nnc2c(n1)OC(c1cccnc1)N(C(C)=O)c1ccccc1-2 (configuration not stated) | -3.3 | 4.3 | -10.2 | -0.5 | -13.0
O=C(NCc1ccccn1)[C@@H]1[C@@H](CO)[C@@H]2Cn3c(cccc3=O)[C@@H]2N1CCc1ccccc1 | · | -5.1 | · | · | ·
CN1c2ccc(C#Cc3cccnc3)cc2[C@H]2[C@H](CCN2C(=O)Nc2cc(F)ccc2F)[C@@H]1CO | · | 6.0 | -4.3[16.7 µM] | · | ·
C[C@H](CO)N1C[C@H](C)[C@H](CN(C)C(=O)c2ccc(F)cc2)Oc2cc(C3=CCCC3)ccc2S1(=O)=O | · | -0.7 | 12.8[16.7 µM] | · | 17.4[16.7 µM]
CCN(c1nc(N)c(C(=O)N=C(N)N)nc1Cl)C(C)C | -2.6 | 3.2 | 0.7 | 8.5 | 69.0*
C[C@@H]1CN([C@H](C)CO)C(=O)c2cc(NS(=O)(=O)c3cn(C)cn3)ccc2O[C@H]1CN(C)S(=O)(=O)c1ccc(F)cc1 | · | -3.8 | -1.0[16.7 µM] | · | ·
COC(c1ccccc1)c1nnc(CCC(=O)NC2CCCCC2)o1 (configuration not stated) | 0.0 | · | · | -7.7 | -27.7
CCOC(=O)COc1nc2c(c(-c3ccco3)c1C#N)CCc1ccccc1-2 | -1.1 | · | 2.6 | · | 56.7*
SMILES | Wnt bcat act | esBAF inh | miR122 inh | MITF TRPM1 HTS | Env fusion inh
COc1ccc(NS(=O)(=O)c2cccc(Cl)c2)cc1S(=O)(=O)N1CCCCC1 | -2.0 | · | 438.0* | -2.6 | ·
CCCn1c(NC(=O)c2cccc(S(=O)(=O)N3CCCC3)c2)nc2ccccc21 | -15.4 | -3.3 | -35.5 | -50.9 | 132.4*
Cc1ccc(COc2ccc3c(c2)OCO3)cc1 | 33.4* | 20.6 | -8.9 | 60.0 | -164.6
C[C@@H]1CN([C@H](C)CO)C(=O)c2ccccc2-c2ccccc2CO[C@@H]1CN(C)C(=O)CCN(C)C | · | -2.6 | · | · | -1.8[16.7 µM]
C=CCSc1ncc(-c2ccccc2)cn1 | ? | 49.6* | 0.2 | 73.3 | -4.2
CCOc1ccc(-c2n[nH]c(C(=O)NN)c2C)cc1 | 12.8 | 55.4* | 24.0 | 9.3 | 8.7
O=C(CSc1nnc(-c2ccccc2)o1)Nc1ccccc1F | -5.2 | -65.9 | -10.6 | · | 40.2
C[C@@H]1CN([C@@H](C)CO)C(=O)c2cc(NC(=O)Cc3ccccc3)ccc2O[C@@H]1CN(C)Cc1ccc(Cl)c(Cl)c1 | · | 5.3 | -4.2[16.7 µM] | · | ·
Cn1c2ccccc2c(=O)c2cc(C#Cc3ccccn3)ccc21 | 21.4 | 1.6 | -4.8 | 102.4* | -118.2
O=C(C[C@H]1CC[C@H]2[C@@H](COC[C@H](O)CN2C(=O)Nc2ccccc2)O1)NCCCN1CCOCC1 | · | 0.8 | -2.5[16.7 µM] | · | ·
O=C(C[C@@H]1C=C[C@H](NC(=O)C2CCC2)[C@@H](CO)O1)NCc1ccncc1 | · | 0.9 | · | · | -8.1[16.7 µM]
CO[C@H]1CN(C)C(=O)c2cc(NC(=O)c3ccc(F)cc3)ccc2OC[C@@H](C)N(C(=O)CN(C)C)C[C@@H]1C | · | -1.1 | · | · | 6.2[16.7 µM]
C/C=C/c1ccc([C@H]2[C@@H](CO)N(C(=O)CC)[C@H]2CN(C)S(C)(=O)=O)cc1 | · | -0.5 | -21.4[16.7 µM] | · | ·
C[C@@H]1CC[C@H]2C(=O)N3[C@@H](CC[C@@H](C)[C@@H]3c3ccc(Br)cc3)C(=O)N2[C@H]1c1ccc(Br)cc1 | -9.2 | 0.8 | · | -5.5 | 77.3*
COc1cccc(S(=O)(=O)N(C)C[C@@H]2Oc3cc(C#CCC(C)C)ccc3S(=O)(=O)N([C@H](C)CO)C[C@@H]2C)c1 | · | -0.5 | -6.9[16.7 µM] | · | 61.8*[16.7 µM]
O=C(NCC[C@@H]1CC[C@@H](NC(=O)C2CCCCC2)[C@@H](CO)O1)c1cc(Cl)cc(Cl)c1 | · | 1.7 | · | · | 10.2[16.7 µM]
CNC[C@@H]1Oc2ccc(NC(=O)Cn3cnnn3)cc2C(=O)N([C@H](C)CO)C[C@@H]1C | · | 5.2 | -5.5[16.7 µM] | · | ·
O=C(CCCOc1ccc(Cl)cc1)Nc1cccc(C(=O)O)c1 | 56.3* | 1.4 | 2.5 | -2.5 | -0.6
CO[C@H]1O[C@H](CO)[C@@H](OC(=O)Nc2cccc(F)c2)[C@H](OC(=O)Nc2ccc3c(c2)OCO3)[C@@H]1OC(=O)Nc1ccc2c(c1)OCO2 | · | · | · | · | -7.8[16.7 µM]
CCc1ccc(NC(=O)CSCc2nc(N)nc(Nc3ccccc3CC)n2)cc1 | -5.9 | -1.2 | -4.8 | -9.3 | 61.2*
O=C1C(=Cc2ccncc2)CCCc2ccccc21 | 1.6 | -0.3 | -14.7 | · | 24.2
CCc1cccc(C)c1NC(=O)COC(=O)Cn1c(C)csc1=O | -0.9 | · | 1.0 | 4.7 | 4.9
O=C(Nc1ccc(O)c(-c2nc3ccccc3o2)c1)C1(c2ccc([N+](=O)[O-])cc2)CCCC1 | · | 6.4 | 3.0 | 4.1 | 55.1*

Compound activity (PubChem BioAssay)
